Source: PubChem BioAssay (NCATS)
The source made the active and inactive calls. The call rests on the fitted dose curve.

Experiment: qHTS drug screen for cell cycle checkpoint inhibitors in PARPi-resistant BRCA-mutant ovarian cancer cell lines. (AID 1963452)
Conditions: PEO1/OlaR viability, CellTiter-Glo luminescence, 96 h; for Z-AUC: stronger effect = lower value
Summary of the method: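 PEO1, PEO4 and PEO1/OlaR ovarian cancer cells, 600 per well, exposed 96 h at 37C to a dilution series. Viability read by CellTiter-Glo luminescence, normalized to DMSO and empty wells; activity summarized as Z-AUC.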

[1] = measured here: PEO1 parental Z-AUC
Potency means the concentration at half of the fitted maximal effect.

Compound: C[C@@H](NCc1cc2ccccc2[nH]1)c1cccc2ccccc12
- Z-AUC: 0.66 (inactive)
- Z-AUC [1]: 0.376
- Z-AUC (measured here: PEO4 Z-AUC): 0.0374

Compound: Nc1nc(N)c2nc(-c3cccc(O)c3)c(-c3cccc(O)c3)nc2n1
- Z-AUC: 0.00904 (inactive)
- Z-AUC [1]: 1.16
- Z-AUC (measured here: PEO4 Z-AUC): 0.781

Compound: CN(C)c1ccc(C(=O)NCCCCCCC(=O)NO)cc1
- Z-AUC: -1.48 (inactive)
- Z-AUC [1]: -0.12
- Z-AUC (measured here: PEO4 Z-AUC): -0.674

Compound: Cc1cnc(NC(=O)Nc2cc(Br)c(C)cc2OC[C@@H]2CNCCO2)cn1
- Z-AUC: -0.43 (inactive)
- Z-AUC [1]: -0.193
- Z-AUC (measured here: PEO4 Z-AUC): -0.00574

Compound: CCCCCCCCc1ccc(CCC(N)(CO)CO)cc1
- Z-AUC: -0.00924 (inactive)
- Z-AUC [1]: -0.111
- Z-AUC (measured here: PEO4 Z-AUC): 0.091

Compound: Cn1cc(C2=C(c3c4n(c5ccccc35)CCC(CN)C4)C(=O)NC2=O)c2ccccc21 (stereo unspecified)
- Z-AUC: 0.936 (inactive)
- Z-AUC [1]: 1.25
- Z-AUC (measured here: PEO4 Z-AUC): 1.18

Compound: c1cc(CN2CCCNCCNCCCNCC2)ccc1CN1CCCNCCNCCCNCC1
- Z-AUC: 0.916 (inactive)
- Z-AUC [1]: 0.744
- Z-AUC (measured here: PEO4 Z-AUC): 1.11

Compound: O=C(O)CCCCCC(=O)NN=C1CCCC1
- Z-AUC: 1.41 (inactive)
- Z-AUC [1]: 1.02
- Z-AUC (measured here: PEO4 Z-AUC): 1.15

Compound: Cc1cc(C(=O)NOCCO)c(Nc2ccc(I)cc2F)n(C)c1=O
- Z-AUC: -0.774 (inactive)
- Z-AUC [1]: -1.14
- Z-AUC (measured here: PEO4 Z-AUC): -0.82

Compound: COc1cccc2c1C(=O)c1c(O)c3c(c(O)c1C2=O)C[C@@](O)(C(=O)CO)C[C@@H]3O[C@H]1C[C@H](N)[C@@H](O)[C@H](C)O1
- Potency: 219 nM (active)
- Z-AUC [1]: -2.06
- Z-AUC (measured here: PEO4 Z-AUC): -1.69

Compound: CCOC(=O)C1=C(C)NC(=S)NC1c1cccc(O)c1 (stereo unspecified)
- Z-AUC: 1.34 (inactive)
- Z-AUC [1]: 0.343
- Z-AUC (measured here: PEO4 Z-AUC): 0.61

Compound: COC(=O)C1C2CC3c4[nH]c5cc(OC)ccc5c4CCN3CC2CC(OC(=O)c2cc(OC)c(OC)c(OC)c2)C1OC (stereo unspecified)
- Z-AUC: 1.42 (inactive)
- Z-AUC [1]: 0.441
- Z-AUC (measured here: PEO4 Z-AUC): 0.416
